Test results: PubChem BioAssay (NCI)
About 83,000 compounds went through this panel and 20% of them were active in at least one assay; those are over-represented in the sample as a whole.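 The endpoint reported here, percent growth, reads 100 for growth as untreated, 0 for no net growth and -100 for all cells dead.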 Unmarked numbers belong to inactive results. Active and inactive are the calls of the source. How the source made its calls: active means growth percent below 10; inactive means the rest.

tested on: HL-60(TB) leukemia; test: NCI-60 one-dose screen, 48 h (100 = growth as untreated, 0 = no growth, -100 = all killed); conditions: 10 µM unless noted

Compound | growth
O=C(/C=C\c1ccc(NCc2ccc(C(=O)O)cc2)cc1)CCl | 97.7%
O=C1NCC(=O)N(Cc2ccco2)[C@H]1Cc1ccccc1 | 102%
COc1cc2cc(Oc3ccc(NC(=O)c4cc(C(F)(F)F)cc(C(F)(F)F)c4)cc3)c(C)nc2cc1OC | 50.4%
COC1C/C(=N\O)C2OC(c3ccccc3)OCC2O1 (configuration not stated) | 101%
Cc1ccc2nc(-c3cc4c([nH]c5ccccc54)c(-c4ccc(F)c(F)c4)n3)[nH]c2c1 | 48.5%
CCCCOc1nc2ccccc2cc1C1CNC(=O)c2ccccc2N1 (configuration not stated) | -8.72% (active)
N#Cc1c(N)nc2c(nnn2-c2cccc(Br)c2)c1N | 95.9%
O=c1cc(-c2nccc3c2[nH]c2ccccc23)c2cc(Cl)ccc2o1 | 0.737% (active)
N#CCc1ncc(-c2ccc(C(F)(F)F)cc2)c(NC2CCCCCC2)n1 | -28.4% [100 µM] (active)
COc1cc(CNc2oc(-c3ccccc3)c(-c3ccccc3)c2C#N)cc(CN2CCN(C)CC2)c1O | 75.7%
Cc1ccc(Cn2c(O)c(N=NC(=O)c3ccc(S(N)(=O)=O)cc3)c3ccccc32)cc1 | 98.6%
CSc1ccc2c(c1)c(CCN)c(C)n2Cc1ccc(Cl)c(Cl)c1 | -69.9% (active)
COC(=O)c1c2c(c(C)[n+]([O-])c1C)C(=O)C(NCc1cccc(OC)c1)=CC2=O | -52.2% (active)
c1cc(NCCc2ccncc2)nc(-n2cnc3ccccc32)c1 | 67.7%
COc1cc(NC(C)CCCN2C(=O)c3ccccc3C2=O)c2nccc(C)c2c1OC (configuration not stated) | 9.5% (active)
CC1(C)CC[C@]2(C(=O)N3CCOCC3)CC[C@]3(C)C(=CC[C@@H]4[C@@]5(C)CC[C@H](OC(=O)c6cccnc6)C(C)(C)[C@@H]5CC[C@]43C)[C@@H]2C1 | 45.4%
C#CCn1cnc2c(Nc3cccc(NC(=O)CCl)c3)ncnc21 | 7.89% (active)
COc1ccccc1NC(=O)C1=C(C)NC(C)=C(C(=O)Nc2ccccc2OC)C1c1cccc([N+](=O)[O-])c1 | 66.7%
CCOP(=O)(OCC)/C(=C\N1C(=O)CC(=O)NC1=S)C(=O)OC | 103%
O=C1/C(=C/c2ccccc2)CN(C(=O)C(Cl)Cl)C/C1=C\c1ccccc1 | -15.3% (active)
CCN=C1C=CC(=C(c2ccc(N(CC)CC)cc2)c2ccc(N(CC)CC)cc2)c2ccccc21 | -31.1% (active)
CCN(CC)S(=O)(=O)c1ccc(S(=O)(=O)N2CCC[C@@H](C(=O)N3CCN(C(=O)OC(C)(C)C)CC3)C2)cc1 | 70.5%
N#CCNc1ccc(C(=O)O)cc1 | 99.2%
COc1ccc(NC(=O)CSc2nc(-c3ccc(OC)c(OC)c3)cc(-c3cc(OC)c(OC)c(OC)c3)n2)cc1 | 115%
COc1cc2ncnc(Nc3ccc(S(=O)(=O)Nc4nccs4)cc3)c2cc1OCCCN1CCOCC1 | 112%
Cc1csc(NC(c2ccccc2)c2c(C)nc3ccccn23)n1 (configuration not stated) | 111%
O=C1NCCS(=O)(=O)/C1=C\C=C\c1cccc(C(F)(F)F)c1 | 1.71% (active)
